Laboratory results as given in PubChem BioAssay.

Biological target: NADPH oxidase 5 (Homo sapiens) (UniProt Q96PH1)
Assay: NOX5-dependent H2O2 signal modulators, primary screen, NOX inhibitor project, cell-based, HEK293-NOX5, Amplex Red fluorescence (AID 1161)
Conditions: HEK293-NOX5, ionomycin, 45 min, higher = more signal

Chain of NADPH oxidase 5 (Homo sapiens) (Q96PH1 whole entry, looked up): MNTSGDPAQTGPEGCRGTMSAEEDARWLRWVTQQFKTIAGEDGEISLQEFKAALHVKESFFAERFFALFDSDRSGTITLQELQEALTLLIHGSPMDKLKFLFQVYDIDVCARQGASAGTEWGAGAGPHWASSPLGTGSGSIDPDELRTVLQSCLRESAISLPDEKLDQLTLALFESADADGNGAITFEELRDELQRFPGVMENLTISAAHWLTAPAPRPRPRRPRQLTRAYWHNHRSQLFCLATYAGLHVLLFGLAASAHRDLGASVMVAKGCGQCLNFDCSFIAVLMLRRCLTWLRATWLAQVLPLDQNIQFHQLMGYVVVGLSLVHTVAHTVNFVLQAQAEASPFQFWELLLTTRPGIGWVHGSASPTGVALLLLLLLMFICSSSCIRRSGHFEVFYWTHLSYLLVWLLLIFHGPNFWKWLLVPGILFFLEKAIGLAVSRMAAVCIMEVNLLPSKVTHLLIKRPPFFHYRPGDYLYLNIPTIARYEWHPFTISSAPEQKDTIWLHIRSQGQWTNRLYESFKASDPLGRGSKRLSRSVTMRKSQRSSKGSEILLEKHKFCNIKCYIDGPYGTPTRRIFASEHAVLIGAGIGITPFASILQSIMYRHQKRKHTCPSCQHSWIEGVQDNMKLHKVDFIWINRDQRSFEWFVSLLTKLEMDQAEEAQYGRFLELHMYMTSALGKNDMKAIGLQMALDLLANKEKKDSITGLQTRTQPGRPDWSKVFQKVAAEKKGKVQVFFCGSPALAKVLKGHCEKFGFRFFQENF

Row | SMILES | z-score
1 | CO[C@H]1COC(=O)CC=C[C@H](C)[C@@H](OC)COC(=O)[C@@H](C)NC(=O)CC=C[C@@H]1C | -0.0966
2 | CC(C)[C@@H](OCc1ccccc1)[C@H](C)C=NOC[C@@H](O)COCc1ccco1 | -0.548
3 | CCCCC#C[C@@H]1C=C[C@H](OC(C)=O)[C@@H](COC(C)=O)O1 | 2.02
4 | CO[C@@H]1COC(=O)[C@@H](C)COC(=O)[C@@H](C)NC(=O)CC=C[C@@H]1C | -2.91
5 | C[C@H]1Cc2c(COc3ccccc3)nc3c(c2CO1)CN(CCOc1ccccc1)CC3 | -0.00428
6 | CCCNC(=O)OC[C@H]1O[C@H](CCON=C(C)CCC(=O)OC[C@H]2O[C@H](c3ccccc3)C=C[C@@H]2Oc2ccc(OC)cc2)C=C[C@@H]1Oc1ccc(OC)cc1 | -0.295
7 | CCOC(=O)NN=C1C[C@@H](O)[C@@H](O)[C@@H]2[C@@H]3C(=O)N(C(C)(C)C)C(=O)[C@@H]3CC[C@H]12 | 0.0282
8 | C[C@@H](ON=C1[C@H]2CCn3c(=O)n(-c4ccccc4)c(=O)n3[C@H]2[C@H](O)[C@@H]2O[C@H]12)c1cn([C@@H]2COC[C@H]2O)nn1 | -0.461
9 | COc1ccc(COC(=O)NN=C2C[C@@H](O)[C@@H](O)[C@@H]3[C@@H]4C(=O)N(C5CCCCC5)C(=O)[C@@H]4CC[C@H]23)cc1 | -0.712
10 | CC(=O)OC[C@H]1O[C@H](C#Cc2ccccc2)C=C[C@@H]1OC(C)=O | 1.54
11 | O=C1CCCC=C1C(CCc1ccccc1)OC(=O)c1ccc(Br)cc1 (stereo not given) | -1.5
12 | CCN1C(=O)[C@@H]2[C@H]3C(=CC[C@@H]2C1=O)C1(OCCCO1)[C@H]1O[C@H]1[C@H]3O | -5.86
13 | O=C1[C@H]2[C@H]3[C@H](O)[C@H](O)CC(=NOCc4ccccc4)[C@@H]3CC[C@H]2C(=O)N1C[C@@H]1CCCO1 | 0.102
14 | COC(=O)[C@H]1O[C@@H](c2c(OC)c(OC)c(C)c(OC)c2OC)[C@H](C)[C@@H](O)[C@H]1C | 0.194
15 | C#CCCCON=C1C[C@@H](O)[C@@H](O)[C@@H]2[C@@H]3C(=O)N(C(C)(C)C)C(=O)[C@@H]3CC[C@H]12 | 0.307
16 | C=CC[C@@H]1C=C[C@H](ON=C(C)CCN2CCc3nc(-c4ccccc4)c(-c4ccccc4)cc3C2)[C@@H](CO)O1 | -2.75
17 | CC(C)=CCCC(C)=CCON=C1C[C@@H](O)[C@@H](O)[C@@H]2[C@@H]3C(=O)N(Cc4ccccc4)C(=O)[C@@H]3CC[C@H]12 | -2.3
18 | C[n+]1ccc(-c2ccc(CO)cc2)cc1 | -3.04
19 | CC(C)=CCCC(C)=CCON=C1C[C@@H](O)[C@@H](O)[C@@H]2[C@@H]3C(=O)N(c4cccc(Oc5ccccc5)c4)C(=O)[C@@H]3CC[C@@H]12 | -3.35
20 | CO[C@@H]1COC(=O)[C@H](CCSC)NC(=O)CC=C[C@@H](C)COC(=O)[C@H](C)NC(=O)CC=C[C@H]1C | 0.0788
21 | CON=CC[C@@H]1C=C[C@H](OC(C)=O)[C@@H](COC(C)=O)O1 | -0.107
22 | CC(C)CON=C1C[C@@H](O)[C@@H](O)[C@@H]2[C@@H]3C(=O)N(c4ccc(F)cc4F)C(=O)[C@@H]3CC[C@H]12 | 0.178
23 | CC(C)(C)N1C(=O)[C@H]2[C@H]3[C@H](O)[C@H](O)CC(=NOCc4ccccc4)[C@H]3CC[C@H]2C1=O | 0.765
24 | C[C@@H](c1ccccc1)N1C(=O)[C@H]2[C@H]3[C@H](O)[C@H](O)CC(=NOCc4ccccc4)[C@H]3CC[C@H]2C1=O | -3.27
25 | CCOC(=O)[C@H](Cc1ccccc1)NC(=O)CCC1CC(OC(=O)NCc2cccc3ccccc23)CC2(CCCC(COC(=O)NCC(c3ccccc3)c3ccccc3)O2)O1 (stereo not given in full) | 0.347
